PubChem BioAssay (NCATS)
Several values for one entry are separate records, joined by “and”; a condition that tells them apart may be missing. Equal entries are not always repeated. Records with an inconclusive call do not appear. A call without a number means that no potency is given here. Activity calls are given as the source filed them. The call rests on the fitted dose curve; in most records, active means well fitted cell-killing curve with a large enough effect; inconclusive means small, poorly fitted or top-dose-only effect; inactive means no such curve, though single readings can be large or run the other way.

Experiment: Quantitative High-Throughput drug screen in 47 multiple myeloma cell lines against the NCATS MIPE library collection: NCIH929_DSMZ cell viability assay (AID 1918978); further: nearly all actives have a fitted effect of over 35% in size
Conditions: NCI-H929 myeloma viability, CellTiter-Glo ATP, 48 h; series mostly up to 45.8 µM
Text: PI: Beverly A. Mock Ph.D.
Laboratory of Cancer Biology and Genetics,
Center for Cancer Research, National Cancer Institute,
National Institute of Health, Bethesda, Maryland
Drug resistance and disease progression are common in multiple myeloma (MM) patients, underscoring the need for new therapeutic combinations. […] We hypothesized that effective combinations would reduce MYC expression and enhance p16 activity. […] These preclinical data identify potentially useful drug combinations for evaluation in drug-resistant MM and reveal potential mechanisms of combined drug sensitivity.
Described herein is the primary MIPE qHTS used to cherrypick compounds. Validated compounds were then further tested for potential synergistic activiy.
[1] Peat TJ, Gaikwad SM, Dubois W, Gyabaah-Kessie N, Zhang S, Gorjifard S, Phyo Z, Andres M, Hughitt VK, Simpson RM, Miller MA, Girvin AT, Taylor A, Williams D, D'Antonio N, Zhang Y, Rajagopalan A, Flietner E, Wilson K, Zhang X, Shinn P, Klumpp-Thomas C, McKnight C, Itkin Z, Chen L, Kazandijian D, Zhang J, Michalowski AM, Simmons JK, Keats J, Thomas CJ, Mock BA. Drug combinations identified by high-throughput screening promote cell cycle transition and upregulate Smad pathways in myeloma. Cancer Lett. 2023 Aug 1;568:216284. doi: 10.1016/j.canlet.2023.216284. Epub 2023 Jun 24. PMID: 37356470; PMCID: PMC10408729.
SEQUENCE No. (e.g., 1, 2, 3, etc.); […] (e.g., Cells, Incubation, Reagent, etc.); VALUE and DESCRIPTION.
1; Cells; 5 uL; white, solid bottom 1536-well Greiner assay plate.
2; Compounds; 23 nL; Kalypsis pin tool (Wako USA) equipped with a 1536-well pin head to transfer to the assay plates.
3; Incubation; 48 hours; 37C incubation.
4; Reagent;5uL; CellTiter Glo (Promega).
5; Detector; 425V; Luminescence; Viewlux PerkinElmer.
NOTES (numbers refer to Sequence numbers above)
1. The cell-based screening methods employed in this study were like those previously published. Briefly, the corresponding myeloma cell lines were screened in 1,536-well plates with 500 cells, 5-uL per well for inhibition of cell viability (assessed by measuring ATP levels with CellTiterGlo).
2. NCATS MIPE 4.0 library of approved and investigational drugs were added using the Kalypsis pin tool. Wells treated with DMSO only for 100% viability and media only for 0% viability were used as controls.
3. The assay plates were covered and incubated for 48 hours in a 37C, 5% CO2 incubator with controlled humidity.
4. After 48 hours, CellTilter-GloTM luminescent substrate mix (Promega) reagent was added to the assay plate and plates we incubated for 5 min at room temperature.
5. Signal was measured as median relative luminescence units on a ViewLux (PerkinElmer) multiplate reader.
[1] Heske CM, Davis MI, Baumgart JT, Wilson K, Gormally MV, Chen L, Zhang X, Ceribelli M, Duveau DY, Guha R, Ferrer M, Arnaldez FI, Ji J, Tran HL, Zhang Y, Mendoza A, Helman LJ, Thomas CJ. Matrix Screen Identifies Synergistic Combination of PARP Inhibitors and Nicotinamide Phosphoribosyltransferase (NAMPT) Inhibitors in Ewing Sarcoma. Clin Cancer Res. 2017 Dec 1;23(23):7301-7311. doi: 10.1158/1078-0432.CCR-17-1121. Epub 2017 Sep 12. PMID: 28899971; PMCID: PMC6636827.
Potency means the concentration at half of the fitted maximal effect.

Row | Structure (SMILES) | Potency
1 | Fc1ccc(Cl)cc1-c1nc(Nc2ccncc2)c2nccnc2n1 | 16.6 µM (active)
2 | COc1cc2nccc(Oc3ccc(NC(=O)NC4CC4)c(Cl)c3)c2cc1C(N)=O | 16.6 µM (active)
3 | O=C(C1CC1)N1CC[C@@H](Cn2c(-c3ccc(-c4ccc5occc5c4)cc3)nc3cnccc32)C1 | inactive
4 | Nc1cccc(S(=O)(=O)N2CCCN(S(=O)(=O)c3ccc4c(c3)OCCO4)CC2)c1 | inactive
5 | CCCCNc1cc(C(=O)O)cc(S(N)(=O)=O)c1Oc1ccccc1 | inactive
6 | COc1nc(-c2ccc3c(c2)OCO3)n(-c2ccc(NC(=O)CSc3ccccc3)cc2)n1 | inactive
7 | O=c1n(CCCN2CCN(c3cccc(Cl)c3)CC2)nc2ccccn12 | inactive
8 | Nc1nc2[nH]cc(CCc3ccc(C(=O)N[C@@H](CCC(=O)O)C(=O)O)cc3)c2c(=O)[nH]1 | inactive
9 | NC(=O)c1cnccn1 | inactive
10 | CC(C)(C)NCC(O)c1ccc(O)c(CO)c1 (stereo not given) | inactive
11 | CNC[C@H](O)c1cccc(O)c1 | inactive
12 | N[C@@H]1CONC1=O | inactive
13 | CCOc1cc(C=C2C(=O)N(c3ccccc3)N=C2C)cc(Cl)c1OCC(=O)OC | 2.64 µM (active)
14 | Cc1cn[nH]c1 | 1.18 µM (active)
15 | CCN(CC)CCCC(C)Nc1nc(C)cc(Nc2ccc3nc(C)cc(N)c3c2)n1 (stereo not given) | 16.6 µM (active)
16 | CCOc1ccc(Cc2cc([C@@H]3O[C@H](CO)[C@@H](O)[C@H](O)[C@@H]3O)ccc2Cl)cc1 | inactive
17 | COc1ccc(-c2c(-c3ccc(O)cc3O)n[nH]c2C)cc1 | 19.1 µM (active)
18 | S=C(NCc1ccc2c(c1)OCO2)N1CCN(c2ncnc3c2oc2ccccc23)CC1 | 4.81 µM (active)
19 | CCc1cc(Nc2nccc(-c3c(-c4ccc(OC)c(C(=O)Nc5c(F)cccc5F)c4)nc4ccccn34)n2)c(OC)cc1N1CCC(N2CCN(S(C)(=O)=O)CC2)CC1 | 7.43 µM (active)
20 | CC(C=CC1=C(C)CCCC1(C)C)=CC=CC(C)=CC(=O)O | 18.7 µM (active) and 6.62 µM (active)

Row | Structure (SMILES) | Potency
21 | Nc1ncnc2nc(-c3ccc(N4CCOCC4)nc3)cc(-c3cccc(Br)c3)c12 | 14.8 µM (active)
22 | O=C1CCCC2=C1C(c1[nH]ncc1Cl)N=C(Nc1nc3ccccc3o1)N2 (stereo not given) | 5.9 µM (active)
23 | Cc1cc(SCc2sc(-c3ccc(C(F)(F)F)cc3)nc2C)ccc1OCC(=O)O | inactive
24 | COc1ccc(CC2=NN3C([C@@H](CCc4ccccc4)[C@@H](C)O)=NC(C)C3C(=O)N2)cc1OC (stereo not given in full) | inactive
25 | C#Cc1cccc(Nc2ncnc3cc(OCCOC)c(OCCOC)cc23)c1 | 7.43 µM (active)
26 | COc1ccc2c3n(c(=NC(=O)c4cccnc4)nc2c1OC)CCN3 | 1.87 µM (active)
27 | CCn1cc(C(=O)O)c(=O)c2cc(F)c(N3CCNC(C)C3)c(F)c21 (stereo not given) | inactive
28 | Cc1ccccc1C(OCCN(C)C)c1ccccc1 (stereo not given) | inactive
29 | COc1cc(Oc2ccnc3cc(OC)c(OC)cc23)ccc1NC(=O)NC(C)c1nccs1 (stereo not given) | inactive
30 | Cn1cc(-c2ccc3nnc(C(F)(F)c4ccc5ncccc5c4)n3n2)cn1 | inactive
31 | NNCCc1ccccc1 | inactive
32 | O=C1CCC(N2C(=O)c3ccccc3C2=O)C(=O)N1 (stereo not given) | inactive
33 | Cc1ccc(-n2nc(C(C)(C)C)cc2NC(=O)Nc2ccc(OCCN3CCOCC3)c3ccccc23)cc1 | 0.59 µM (active)
34 | NC(=O)c1ccc(I)c([N+](=O)[O-])c1 | 8.33 µM (active)
35 | COc1ccccc1[C@H](c1cccc2ccccc12)[C@@](C)(C#N)C(=O)N1CCC(c2cccc(C(F)(F)F)c2)CC1 | 3.72 µM (active)
36 | CCOC(=O)N1CCC(=C2c3ccc(Cl)cc3CCc3cccnc32)CC1 | 7.43 µM (active)
37 | Clc1cccc(Cl)c1NC1=NCCN1 | inactive
38 | NC(=O)C1CCCc2c1[nH]c1ccc(Cl)cc21 (stereo not given) | inactive
39 | Cc1oncc1C(=O)Nc1ccc(C(F)(F)F)cc1 | 18.7 µM (active)
40 | O=C(NOC[C@H](O)CO)c1ccc(F)c(F)c1Nc1ccc(I)cc1F | 0.059 µM (active)
